Results on 40 molecules are retold here after PubChem BioAssay (EPA / NIEHS).

The structures appear in SMILES notation. “And” between values parts separate entries of the source, which are not always exact repeats. Equal entries are not always repeated. Inconclusive results are not listed. The source made the active and inactive calls. How the source made its calls: active means hit-call score of the fitted dose curve at least 0.9, where 1 is the maximum; inconclusive means response in the unintended direction; inactive means score below 0.9.

A short description of the test: ACEA_AR_antagonist_AUC_viability: ACEA Biosciences xCELLigence Real-Time Cell Analysis on Androgen Receptor Antagonism for Viability (AID 2283776).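 Further: area under impedance growth curve at 80 h after dosing as viability; hits lower the growth signal relative to DMSO meaning cytotoxicity.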 The procedure: ACEA_AR_antagonist is a cell-based, single-readout assay that uses 22Rv1, a human prostate cancer cell line, with measurements taken at 80 hours after chemical dosing in a 384-well plate, although TO5 and TO6 (mc0.srcf) used a 96-well plate. Differences in plate size can be ignored given data normalization.ACEA_AR_80hr is one of two assay component(s) measured or calculated from the […] assay. It is designed to make measurements of real-time cell-growth kinetics, a form of growth reporter, as detected with electrical impedance signals by Real-Time Cell Electrode Sensor (RT-CES) technology.Data from the assay component ACEA_AR_antagonist_AUC_viability was analyzed in the positive analysis fitting direction relative to DMSO as the negative control and baseline of activity. Using a type of growth reporter, loss-of-signal activity can be used to understand changes in the viability. Furthermore, this assay endpoint can be referred to as a secondary readout, because this assay has produced multiple assay endpoints where this one serves a viability function. To generalize the intended target to other relatable targets, this assay endpoint is annotated to the cell cycle intended target family, where the subfamily is cytotoxicity.
The xCELLigence system Multi-E-Plate stations were used to measure the time-dependent response to chemicals. Each compound was tested in an eight-point, 1:4 serial dilution series starting at a maximum final concentration of 100 uM. A maximum starting concentration of 0.5% DMSO was present in the 100 uM chemical samples and was diluted along with the test article dilution series. The screen was performed in biological duplicate using two separate, 96-well, E-Plates 96 for each dilution series (n = 2). Positive controls (MG132 and testosterone) and a negative control (assay media) were tested in quadruplicate on each testing plate. Then, 0.5% and 0.125% DMSO were tested in duplicates in each plate to serve as solvent controls for the 2 highest concentrations of testing compounds: 100 uM and 25 uM. Reference compounds were tested with 8 concentrations with 1:5 serial dilutions. All screening was carried out by ACEA Biosciences, Inc. (San Diego, CA). 22Rv1 cells purchased from ATCC were maintained in media supplemented with 10% fetal bovine serum (FBS). Before screening, 22Rv1 cells were preconditioned in assay medium. Cells were then detached and seeded in E-Plates 96 in assay medium. After overnight monitoring of growth once every hour, compounds were added to […] cells and remained in the medium until the end of the experiment. Cellular responses were then recorded once every 5 min for the first 5 h, and once every hour for an additional 100 h.
As a reminder, the AC50 is the concentration giving half of the maximal activity seen. As to `Oc1ccc(-c2ccccc2)cc1`, the AC50 was 1.1 µM (active).

On to `CCC[CH2][Sn]([CH2]CCC)([CH2]CCC)[O]C(=O)c1ccccc1`, for which the AC50 is 1.06 µM (active).

Turning to `Cl/C=C\C[N+]12CN3CN(CN(C3)C1)C2`, the molecule was called inactive.

For the molecule `CC(C)(C)c1cc(O)ccc1O`, the AC50 was 86.2 µM (active).

Consider `Cl/C=C/Cl`, for which the molecule was called inactive.

As to `C[C@@H]1C[C@@H]([C@H](O)CC2CC(=O)NC(=O)C2)C(=O)[C@@H](C)C1`, the AC50 is 1.35 µM (active).

In the case of `O=C(Cc1ccccc1)c1ccccc1`, the call was inactive.

On to `O=S(=O)(c1ccc(Cl)cc1)c1ccc(Cl)cc1`, for which the call was inactive.

Turning to `CC(C)(OO)c1ccccc1`, the result was inactive.

As to `CC1(C)CCC(Cc2ccc(Cl)cc2)C1(O)Cn1cncn1` (stereo not given), the molecule was classed as inactive.

`NNC(=S)NN`: the call was inactive.

For the molecule `CCCCCCCCSC(=O)Oc1cc(Cl)nnc1-c1ccccc1`, the molecule was classed as inactive.

Consider `CC(C)C1CCC(Cc2ccc(Cl)cc2)C1(O)Cn1cncn1` (stereo not given), for which the AC50 was 4.94 µM (active).

`ClC(Cl)=C(Cl)C(Cl)=C(Cl)Cl`: the call was inactive.

Consider `CC12CC1(C)C(=O)N(c1cc(Cl)cc(Cl)c1)C2=O` (stereo not given), for which the AC50 was 81 µM (active).

As to `Clc1ccc(C2(Cn3cncn3)CC(Br)CO2)c(Cl)c1` (stereo not given), the molecule was classed as inactive.

As for `CCC1(c2ccc(N)cc2)CCC(=O)NC1=O` (stereo not given), the molecule was called inactive.

For the molecule `N#CN=C(N)N`, the result was inactive.

In the case of `COc1cc(-c2ccc(N)c(OC)c2)ccc1N`, the AC50 is 18.4 µM (active) and 22.3 µM (active).

As to `Cc1ccc(N)cc1Cl`, the outcome was inactive.

`O=C(O)C(F)(F)C(F)(F)C(F)(F)C(F)(F)C(F)(F)C(F)(F)F`: the result was inactive.

With `CCOP(=S)(OCC)Oc1nc(Cl)c(Cl)cc1Cl`, the AC50 is 63.3 µM (active).

For `Cc1ccccc1N`, the call was inactive.

With `O=C(O)C(F)(F)C(F)(F)C(F)(F)C(F)(F)C(F)(F)C(F)(F)C(F)(F)C(F)(F)C(F)(F)C(F)(F)F`, the call was inactive.

Turning to `COC(=O)c1sccc1S(=O)(=O)NC(=O)Nc1nc(C)nc(OC)n1`, the result was inactive.

Turning to `CN(C)N=O`, the call was inactive.

Turning to `Clc1ccc(COC(Cn2ccnc2)c2ccc(Cl)cc2Cl)cc1` (stereo not given), the AC50 is 7.1 µM (active).

`c1cc[c]([Hg][c]2ccccc2)cc1`: the AC50 was 16.6 µM (active).

As to `CCOP(=S)(OCC)SCSP(=S)(OCC)OCC`, the AC50 was 67 µM (active).

As to `CCC(=O)C(CC(C)N(C)C)(c1ccccc1)c1ccccc1` (stereo not given), the AC50 was 32.9 µM (active).

`CC(C)(C)CC(C)(C)c1ccc(O)cc1`: the AC50 was 8.78 µM (active).

`[O-][Cl+2]([O-])O`: the molecule was classed as inactive.

For the molecule `CCOC(=O)Nc1cccc(OC(=O)Nc2ccccc2)c1`, the call was inactive.

On to `CC(=O)[O][Hg][c]1ccccc1`, for which the AC50 was 1.63 µM (active).

For `COc1ccc(C=O)cc1`, the outcome was inactive.

As to `OCc1ccco1`, the molecule was classed as inactive.

Regarding `O=C/C=C/c1ccccc1`, the molecule was classed as inactive.

For the molecule `CC(=O)C=C(C)C`, the result was inactive.

On to `C=C(C)C(=O)[O][Sn]([CH2]CCC)([CH2]CCC)[CH2]CCC`, for which the AC50 was 1.35 µM (active).

With `CNC`, the call was inactive.
